# KDM5B inhibitor: inhibitors of human KDM5B histone demethylase; KDM5B demethylase, FDH-coupled NADH fluorescence (FDH is formaldehyde dehydrogenase); hit rate 2.6% among 220,000; Potency, µM (doses to about 57.7 µM), hits mostly inhibitors; active = well fitted inhibition curve with a large enough effect; note: 0% is about no effect; nearly all actives have a fitted effect of over 70% in size
#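 KDM5BΔAP (200 nM final) in 50 mM HEPES pH 7.5, 0.01% Tween-20 was preincubated 10 min at RT with compound over a concentration range. Substrate mix (H3K4me3 12.5 µM, α-KG 25 µM, Fe²⁺, ascorbate, NAD⁺, FDH) was added, and NADH fluorescence change over 30 min gave dose-response curves.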
# An asterisk follows results filed as active; i = inactive; ! = a repeat was not active. Shown is part of a subset that was picked to be rich in hits. Potency is the fitted concentration of half-maximal effect.
SMILES,KDM5B inhibitor
O=C(NCc1coc(-c2cccs2)n1)c1ccc(OC(F)F)cc1,i
O=C(CCNc1c(-c2ccccc2)nc2cnccn12)NC1CCCC1,28µM*
CSc1nnnn1-c1cccc(NC(=O)c2cccc(Cl)c2)c1,i
CCCOCCNC(=O)c1c(C)noc1-c1ccc(C(C)(C)C)cc1,i
CN(C)CCNC(=O)c1nc(-c2ccccc2)cc2[nH]ccc12,i
CN1CCN(c2ccc(-c3noc([C@@H]4CCCN4CCCc4ccccc4)n3)cn2)CC1,32µM*
Cc1ccc(C(=O)NCc2nnc3cc(-c4nc(C(C)C)no4)ccn23)cc1F,7.1µM*
c1ccc(N2CC3(CN(CC4CC4)CC3CNc3cccnc3)C2)cc1 (stereo not given),i
CN1CCN(c2ccc3ncc(Nc4ccc(OC(F)(F)F)cc4)n3n2)CC1,32µM*
COc1ccc(-c2ccc3ncc(Nc4ccc5c(c4)OCO5)n3n2)cn1,i
COc1ccc(OC)c(CNC(=O)c2cnc(N(C)C)nc2)c1,i
COc1ccc(-c2[nH]ncc2CNc2cc(C3CC(O)C3)nc(C)n2)cc1 (stereo not given),i
COCCN1C(=O)C(=O)/C(=C(/O)c2ccc(OC)c(C)c2)C1c1ccc(Cl)cc1Cl (stereo not given),i
O=C1c2c(nc(CNCc3cnccn3)n2Cc2ccccc2)NCCN1Cc1cccc(Cl)c1,25µM*
CC(C)c1nc(C(=O)N2CCc3onc(-c4ccccc4F)c3C2)cs1,i
O=c1c2nnn(-c3ccc(F)cc3)c2ncn1Cc1nc(-c2ccccc2)no1,i
CCCn1nc(C(=O)Nc2nc(C)cs2)c2ccccc2c1=O,i
CCc1noc(-c2cn(C3CCN(C(=O)c4cc(F)ccc4F)CC3)nn2)n1,i
COc1ncccc1-c1cc2c(ccn2CC2CCN(C)CC2)c(N2CCOCC2)n1,25µM*
COc1ccc(-c2cc(N3CCCN(C(=O)c4ccc(OC)c(F)c4)CC3)n[nH]2)cc1,i
Cc1ccc(C)c(C(=O)OCC(=O)NC2CCCC2)c1,i
COc1ccc(C(=O)Nc2ccc(NS(=O)(=O)c3ccc4c(c3)OCCCO4)cc2)cc1,i
CN1CC2(CCN(C(=O)c3cccnc3)CC2)CC1C(=O)N1CCOCC1 (stereo not given),i
CN(C)C[C@@H]1CN(c2ncccn2)C[C@H]1NC(=O)c1cccc2[nH]ccc12,i
COc1ccc(NC(=O)C(=O)c2c[nH]c3ccc(Br)cc23)cc1,i
SMILES,KDM5B inhibitor
Cc1ncccc1C(=O)N1CCC2(CC1)NCCc1c2[nH]c2ccccc12,i
O=C(CCC1CCCN(S(=O)(=O)c2cccc(F)c2)C1)N1CCc2ccccc2C1 (stereo not given),i
CC(C)NC(=O)N[C@H]1CCN2C(=O)c3cc(-c4ccc5c(c4)OCO5)ccc3NC(=O)[C@@H]2C1,32µM*
Cc1nn2c(c1-c1ccccc1-c1ccccc1)N(Cc1cccc(O)c1)CCC2,28µM*
COc1ccc(NC(=O)CC2C(=O)NCCN2C(=O)CN2CCN(c3ncccn3)CC2)cc1 (stereo not given),i
O=C(NCC(F)(F)F)C1CCCN(Cc2cccc(F)c2)C1 (stereo not given),i
CCOC(=O)c1sc(-c2ccc3c(c2)OCCO3)cc1NC(=O)c1ccco1,i
O=C(CCc1c[nH]c2ccccc12)OCC(=O)c1ccc2ccccc2c1,i
NS(=O)(=O)CCCC(=O)O,i
CC(C)CCNC(=O)c1ccc(-c2ccc(N3CCSCC3)nc2)cc1,22µM*
Cc1ccccc1OCC(=O)OCc1cc(=O)n2ccsc2n1,i
Cc1cccc(-c2noc([C@@H]3Cc4nc[nH]c4CN3C(=O)C3CCCCC3)n2)c1,i
COC(=O)C(C)Oc1c(Br)cc(C=O)cc1OC (stereo not given),i
O=C(Nc1ccccc1)c1sc(NCCc2ccccc2)nc1-c1ccc([N+](=O)[O-])cc1,i
Cc1ccc(-n2cnnn2)cc1NC(=O)c1sccc1C,i
COc1ccc(-c2cc(C(=O)N3CCCC3)ccn2)cc1F,28µM*
CCCCNC(=O)CSc1cc(C(=O)NC2CC2)c2ccccc2n1,i
Cc1ccc(CN2CCC3(CC2)NC(=O)c2ccccc2O3)cc1,i
COc1ccc(CNC(=O)c2nc(-c3cccc4[nH]ccc34)no2)cc1OC,i
CSc1ccc(/C=C/C(=O)c2ccc3c(c2)OCCO3)cc1,i
COC(=O)C1CN(C)CCC1=O (stereo not given),i
COc1ccc(CNC(=O)c2c(C)noc2-c2ccco2)cc1,i
CCCCCn1nc(C(=O)OCC(=O)Nc2ccc3c(c2)OCO3)c2ccccc2c1=O,i
CC(C)OC(=O)N1CCC(COc2ccc3c(cnn3CC[S+](C)(=O)[O-])c2)CC1,i
C=CCn1c(SCc2nc3ccccc3o2)nnc1-c1ccc(Cl)cc1,i
Cc1cc(C(=O)N2CCCCC2)c2c(C3CCNC3)noc2n1 (stereo not given),89µM*
CCNC(=O)NC(=O)CN(CC)c1cccc(C)c1,i
